Data from ChEMBL document CHEMBL1961873, “Compounds: GSK PKIS; Assays: Nanosyn kinase panel” (2012).

Columns and labels:
[1] = biological target: High affinity nerve growth factor receptor (Homo sapiens) (UniProt P04629); conditions: at 1 µM;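 further: each value is the mean percent inhibition of TRKA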
[2] = biological target: BDNF/NT-3 growth factors receptor (Homo sapiens) (UniProt Q16620); conditions: at 0.1 µM
[3] = biological target: BDNF/NT-3 growth factors receptor (Homo sapiens) (UniProt Q16620); conditions: at 1 µM
[4] = biological target: NT-3 growth factor receptor (Homo sapiens) (UniProt Q16288); conditions: at 0.1 µM
NT-3 growth factor receptor (Homo sapiens), sequence (Q16288 32-839 limits assumed): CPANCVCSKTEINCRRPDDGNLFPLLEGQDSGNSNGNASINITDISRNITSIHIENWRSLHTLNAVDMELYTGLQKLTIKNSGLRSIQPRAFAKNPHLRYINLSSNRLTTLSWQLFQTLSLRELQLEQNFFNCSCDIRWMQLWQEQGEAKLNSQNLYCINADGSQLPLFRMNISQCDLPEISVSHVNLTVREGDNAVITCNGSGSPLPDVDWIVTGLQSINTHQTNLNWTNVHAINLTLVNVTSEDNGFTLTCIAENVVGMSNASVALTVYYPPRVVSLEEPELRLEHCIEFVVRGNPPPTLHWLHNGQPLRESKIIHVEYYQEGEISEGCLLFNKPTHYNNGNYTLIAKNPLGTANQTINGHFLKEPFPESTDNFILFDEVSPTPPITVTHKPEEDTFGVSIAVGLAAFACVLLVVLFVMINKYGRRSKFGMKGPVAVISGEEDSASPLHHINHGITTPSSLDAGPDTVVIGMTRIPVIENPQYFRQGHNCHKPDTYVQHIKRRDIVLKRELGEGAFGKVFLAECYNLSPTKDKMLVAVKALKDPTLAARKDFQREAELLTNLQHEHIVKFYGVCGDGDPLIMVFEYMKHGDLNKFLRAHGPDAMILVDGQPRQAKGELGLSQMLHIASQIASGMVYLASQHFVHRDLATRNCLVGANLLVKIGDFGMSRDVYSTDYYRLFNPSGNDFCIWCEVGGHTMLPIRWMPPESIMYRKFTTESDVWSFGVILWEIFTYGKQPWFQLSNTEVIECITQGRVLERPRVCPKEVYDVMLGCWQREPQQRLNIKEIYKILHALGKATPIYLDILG

[5] = biological target: NT-3 growth factor receptor (Homo sapiens) (UniProt Q16288); conditions: at 1 µM
[6] = biological target: T1, Tyrosine-protein kinase TXK (Homo sapiens) (UniProt P42681); conditions: at 0.1 µM
T1 sequence (whole entry): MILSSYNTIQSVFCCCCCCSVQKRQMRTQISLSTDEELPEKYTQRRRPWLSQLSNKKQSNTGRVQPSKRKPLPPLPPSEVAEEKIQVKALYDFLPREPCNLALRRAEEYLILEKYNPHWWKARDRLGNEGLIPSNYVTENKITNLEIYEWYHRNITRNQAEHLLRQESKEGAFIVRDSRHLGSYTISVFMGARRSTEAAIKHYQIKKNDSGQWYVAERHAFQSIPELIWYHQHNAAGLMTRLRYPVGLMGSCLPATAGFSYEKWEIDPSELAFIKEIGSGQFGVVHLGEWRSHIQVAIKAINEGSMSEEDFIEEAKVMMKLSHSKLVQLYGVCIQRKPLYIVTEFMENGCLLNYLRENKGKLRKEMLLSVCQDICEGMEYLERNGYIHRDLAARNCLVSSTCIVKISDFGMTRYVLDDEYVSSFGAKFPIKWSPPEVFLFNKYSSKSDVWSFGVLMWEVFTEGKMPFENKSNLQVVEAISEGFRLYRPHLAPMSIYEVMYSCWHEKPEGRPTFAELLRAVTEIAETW

[7] = biological target: T1, Tyrosine-protein kinase TXK (Homo sapiens); conditions: at 1 µM
[8] = biological target: Non-receptor tyrosine-protein kinase TYK2 (Homo sapiens) (UniProt P29597); conditions: at 0.1 µM;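 further: each value is a mean of the inhibition readings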
Non-receptor tyrosine-protein kinase TYK2 (Homo sapiens), sequence (P29597 whole entry): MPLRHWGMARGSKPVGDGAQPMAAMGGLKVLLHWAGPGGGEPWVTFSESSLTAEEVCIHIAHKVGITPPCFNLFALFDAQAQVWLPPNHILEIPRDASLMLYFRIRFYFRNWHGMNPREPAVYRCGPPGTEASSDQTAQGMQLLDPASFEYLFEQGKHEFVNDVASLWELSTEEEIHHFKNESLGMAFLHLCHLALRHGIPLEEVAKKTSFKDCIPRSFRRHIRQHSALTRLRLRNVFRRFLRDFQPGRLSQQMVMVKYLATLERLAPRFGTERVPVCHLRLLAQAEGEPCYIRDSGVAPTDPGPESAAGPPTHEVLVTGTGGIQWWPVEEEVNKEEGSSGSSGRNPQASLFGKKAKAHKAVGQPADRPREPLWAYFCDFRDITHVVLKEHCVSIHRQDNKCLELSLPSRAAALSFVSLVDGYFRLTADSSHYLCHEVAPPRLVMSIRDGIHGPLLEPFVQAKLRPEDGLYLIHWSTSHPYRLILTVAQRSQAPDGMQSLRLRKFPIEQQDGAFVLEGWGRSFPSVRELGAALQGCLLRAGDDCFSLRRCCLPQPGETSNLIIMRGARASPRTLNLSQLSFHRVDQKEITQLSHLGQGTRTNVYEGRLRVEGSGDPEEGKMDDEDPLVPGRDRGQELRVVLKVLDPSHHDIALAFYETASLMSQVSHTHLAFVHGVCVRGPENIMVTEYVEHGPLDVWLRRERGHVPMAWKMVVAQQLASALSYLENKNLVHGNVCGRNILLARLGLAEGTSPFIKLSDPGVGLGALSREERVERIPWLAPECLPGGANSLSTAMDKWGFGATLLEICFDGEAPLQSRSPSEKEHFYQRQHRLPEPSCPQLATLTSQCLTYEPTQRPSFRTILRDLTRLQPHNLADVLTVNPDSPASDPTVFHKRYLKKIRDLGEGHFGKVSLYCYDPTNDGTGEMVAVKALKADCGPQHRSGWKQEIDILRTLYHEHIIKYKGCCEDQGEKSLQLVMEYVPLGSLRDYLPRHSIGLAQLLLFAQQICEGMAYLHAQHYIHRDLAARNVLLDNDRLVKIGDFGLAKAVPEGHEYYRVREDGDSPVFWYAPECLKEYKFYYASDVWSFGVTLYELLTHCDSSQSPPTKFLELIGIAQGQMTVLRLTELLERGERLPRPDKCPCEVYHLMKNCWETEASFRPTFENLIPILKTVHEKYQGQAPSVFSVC

[9] = biological target: T2, Dual specificity protein kinase TTK (Homo sapiens) (UniProt P33981); conditions: at 1 µM;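 further: reported figures are mean TTK inhibition at 1 µM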
T2 sequence (whole entry): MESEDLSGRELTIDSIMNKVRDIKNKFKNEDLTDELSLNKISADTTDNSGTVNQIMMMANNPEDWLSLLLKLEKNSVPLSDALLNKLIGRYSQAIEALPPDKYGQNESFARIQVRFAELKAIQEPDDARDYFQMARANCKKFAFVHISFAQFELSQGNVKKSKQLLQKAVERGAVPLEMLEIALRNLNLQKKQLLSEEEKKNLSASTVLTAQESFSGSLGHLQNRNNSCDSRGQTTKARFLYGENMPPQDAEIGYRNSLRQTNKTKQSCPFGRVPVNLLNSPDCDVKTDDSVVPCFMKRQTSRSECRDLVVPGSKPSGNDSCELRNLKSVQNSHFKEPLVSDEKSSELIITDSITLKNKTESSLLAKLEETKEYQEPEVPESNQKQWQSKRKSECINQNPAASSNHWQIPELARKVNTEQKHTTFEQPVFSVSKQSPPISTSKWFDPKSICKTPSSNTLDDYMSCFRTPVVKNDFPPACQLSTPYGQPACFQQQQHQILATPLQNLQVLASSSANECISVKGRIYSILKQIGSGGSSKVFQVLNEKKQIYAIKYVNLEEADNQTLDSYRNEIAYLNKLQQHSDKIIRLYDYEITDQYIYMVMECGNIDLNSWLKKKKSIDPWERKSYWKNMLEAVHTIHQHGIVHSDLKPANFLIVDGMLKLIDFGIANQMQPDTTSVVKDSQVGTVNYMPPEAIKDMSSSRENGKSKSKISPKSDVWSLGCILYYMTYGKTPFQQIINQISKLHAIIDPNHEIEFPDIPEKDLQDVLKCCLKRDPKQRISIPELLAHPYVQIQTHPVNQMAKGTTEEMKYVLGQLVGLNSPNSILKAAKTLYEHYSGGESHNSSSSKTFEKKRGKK

[10] = biological target: T3, Aurora kinase A (Homo sapiens) (UniProt O14965); conditions: at 0.1 µM
T3 sequence (whole entry): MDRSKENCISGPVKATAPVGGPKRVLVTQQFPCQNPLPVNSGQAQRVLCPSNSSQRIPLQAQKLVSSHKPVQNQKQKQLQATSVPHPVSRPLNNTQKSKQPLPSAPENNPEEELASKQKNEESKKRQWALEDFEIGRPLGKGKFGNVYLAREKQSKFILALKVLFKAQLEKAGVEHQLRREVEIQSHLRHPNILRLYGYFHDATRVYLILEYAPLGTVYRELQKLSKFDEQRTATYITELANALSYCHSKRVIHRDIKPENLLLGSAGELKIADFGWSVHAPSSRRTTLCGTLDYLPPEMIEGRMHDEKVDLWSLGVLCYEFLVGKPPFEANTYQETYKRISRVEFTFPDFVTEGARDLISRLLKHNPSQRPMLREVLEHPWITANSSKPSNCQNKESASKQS

[11] = biological target: T3, Aurora kinase A (Homo sapiens); conditions: at 1 µM
[12] = biological target: Aurora kinase B (Homo sapiens) (UniProt Q96GD4); conditions: at 0.1 µM
[13] = biological target: Aurora kinase B (Homo sapiens) (UniProt Q96GD4); conditions: at 1 µM
[14] = biological target: T4, Aurora kinase C (Homo sapiens) (UniProt Q9UQB9); conditions: at 0.1 µM
T4 sequence (whole entry): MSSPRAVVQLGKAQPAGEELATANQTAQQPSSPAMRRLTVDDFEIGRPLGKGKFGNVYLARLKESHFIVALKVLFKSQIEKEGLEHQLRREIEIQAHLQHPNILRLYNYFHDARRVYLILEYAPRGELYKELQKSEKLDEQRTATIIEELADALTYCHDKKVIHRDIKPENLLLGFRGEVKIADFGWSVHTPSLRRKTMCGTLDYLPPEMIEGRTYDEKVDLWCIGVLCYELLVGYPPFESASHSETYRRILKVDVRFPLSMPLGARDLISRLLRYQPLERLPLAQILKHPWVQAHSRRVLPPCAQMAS

[15] = biological target: T4, Aurora kinase C (Homo sapiens); conditions: at 1 µM
[16] = biological target: Serine/threonine-protein kinase 10 (Homo sapiens) (UniProt O94804); conditions: at 0.1 µM
[17] = biological target: Serine/threonine-protein kinase 10 (Homo sapiens) (UniProt O94804); conditions: at 1 µM
[18] = biological target: T5, Mitogen-activated protein kinase kinase kinase kinase 2 (Homo sapiens) (UniProt Q12851); conditions: at 0.1 µM
T5 sequence (whole entry): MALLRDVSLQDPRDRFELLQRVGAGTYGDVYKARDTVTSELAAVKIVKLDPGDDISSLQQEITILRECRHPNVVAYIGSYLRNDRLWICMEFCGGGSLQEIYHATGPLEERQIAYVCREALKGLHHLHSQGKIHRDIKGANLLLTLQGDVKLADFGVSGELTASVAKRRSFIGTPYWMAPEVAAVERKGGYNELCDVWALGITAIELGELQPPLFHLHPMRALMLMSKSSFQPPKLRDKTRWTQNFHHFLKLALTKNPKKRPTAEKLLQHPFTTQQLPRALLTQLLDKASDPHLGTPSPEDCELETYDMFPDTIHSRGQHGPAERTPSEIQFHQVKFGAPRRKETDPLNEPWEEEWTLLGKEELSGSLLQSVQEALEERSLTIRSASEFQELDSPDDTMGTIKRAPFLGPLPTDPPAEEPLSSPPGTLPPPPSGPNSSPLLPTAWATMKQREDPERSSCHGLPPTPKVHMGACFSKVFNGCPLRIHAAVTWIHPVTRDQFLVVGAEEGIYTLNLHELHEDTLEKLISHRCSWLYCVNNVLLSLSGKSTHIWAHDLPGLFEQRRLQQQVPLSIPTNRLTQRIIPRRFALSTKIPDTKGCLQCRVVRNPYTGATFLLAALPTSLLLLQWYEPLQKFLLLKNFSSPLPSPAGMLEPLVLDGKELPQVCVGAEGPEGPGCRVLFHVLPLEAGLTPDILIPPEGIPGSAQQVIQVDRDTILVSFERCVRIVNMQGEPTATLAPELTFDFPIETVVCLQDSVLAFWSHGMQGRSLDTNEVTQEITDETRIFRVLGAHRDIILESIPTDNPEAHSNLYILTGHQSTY

[19] = biological target: T5, Mitogen-activated protein kinase kinase kinase kinase 2 (Homo sapiens); conditions: at 1 µM
[20] = biological target: Mitogen-activated protein kinase kinase kinase kinase 4 (Homo sapiens) (UniProt O95819); conditions: at 0.1 µM
Mitogen-activated protein kinase kinase kinase kinase 4 (Homo sapiens), sequence (O95819 2-1239 limits assumed): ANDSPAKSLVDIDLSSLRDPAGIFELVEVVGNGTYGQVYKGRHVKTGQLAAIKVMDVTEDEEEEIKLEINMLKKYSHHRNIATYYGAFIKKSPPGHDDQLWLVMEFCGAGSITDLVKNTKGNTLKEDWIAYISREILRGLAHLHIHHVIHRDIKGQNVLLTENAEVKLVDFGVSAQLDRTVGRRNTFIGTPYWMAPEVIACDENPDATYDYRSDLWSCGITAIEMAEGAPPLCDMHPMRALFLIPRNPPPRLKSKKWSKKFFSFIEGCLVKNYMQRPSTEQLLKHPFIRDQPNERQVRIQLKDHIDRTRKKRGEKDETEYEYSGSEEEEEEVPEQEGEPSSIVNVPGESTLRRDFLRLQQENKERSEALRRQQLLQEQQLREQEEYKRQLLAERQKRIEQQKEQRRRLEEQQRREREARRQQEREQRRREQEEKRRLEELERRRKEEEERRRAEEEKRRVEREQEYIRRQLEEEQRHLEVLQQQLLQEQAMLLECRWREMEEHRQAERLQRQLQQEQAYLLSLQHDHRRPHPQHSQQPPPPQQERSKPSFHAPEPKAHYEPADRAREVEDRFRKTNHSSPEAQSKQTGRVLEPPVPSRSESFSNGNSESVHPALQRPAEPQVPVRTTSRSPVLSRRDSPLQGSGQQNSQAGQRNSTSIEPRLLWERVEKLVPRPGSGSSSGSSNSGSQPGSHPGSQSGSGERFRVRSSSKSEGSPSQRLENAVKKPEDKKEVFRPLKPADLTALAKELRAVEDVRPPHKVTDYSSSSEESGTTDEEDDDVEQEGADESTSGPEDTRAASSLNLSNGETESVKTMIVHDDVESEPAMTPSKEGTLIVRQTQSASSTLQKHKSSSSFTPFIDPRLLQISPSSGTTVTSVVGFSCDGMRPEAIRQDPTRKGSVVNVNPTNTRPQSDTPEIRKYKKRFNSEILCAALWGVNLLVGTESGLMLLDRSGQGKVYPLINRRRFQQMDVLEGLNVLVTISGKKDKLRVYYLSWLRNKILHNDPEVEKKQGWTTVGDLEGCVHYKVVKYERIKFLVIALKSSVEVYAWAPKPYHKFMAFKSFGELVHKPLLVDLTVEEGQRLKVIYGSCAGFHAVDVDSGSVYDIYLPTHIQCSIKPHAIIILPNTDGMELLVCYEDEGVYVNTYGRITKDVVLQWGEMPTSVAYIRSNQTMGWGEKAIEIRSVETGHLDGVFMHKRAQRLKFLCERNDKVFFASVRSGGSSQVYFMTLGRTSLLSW

BDNF/NT-3 growth factors receptor (Homo sapiens), sequence (Q16620 32-822 limits assumed): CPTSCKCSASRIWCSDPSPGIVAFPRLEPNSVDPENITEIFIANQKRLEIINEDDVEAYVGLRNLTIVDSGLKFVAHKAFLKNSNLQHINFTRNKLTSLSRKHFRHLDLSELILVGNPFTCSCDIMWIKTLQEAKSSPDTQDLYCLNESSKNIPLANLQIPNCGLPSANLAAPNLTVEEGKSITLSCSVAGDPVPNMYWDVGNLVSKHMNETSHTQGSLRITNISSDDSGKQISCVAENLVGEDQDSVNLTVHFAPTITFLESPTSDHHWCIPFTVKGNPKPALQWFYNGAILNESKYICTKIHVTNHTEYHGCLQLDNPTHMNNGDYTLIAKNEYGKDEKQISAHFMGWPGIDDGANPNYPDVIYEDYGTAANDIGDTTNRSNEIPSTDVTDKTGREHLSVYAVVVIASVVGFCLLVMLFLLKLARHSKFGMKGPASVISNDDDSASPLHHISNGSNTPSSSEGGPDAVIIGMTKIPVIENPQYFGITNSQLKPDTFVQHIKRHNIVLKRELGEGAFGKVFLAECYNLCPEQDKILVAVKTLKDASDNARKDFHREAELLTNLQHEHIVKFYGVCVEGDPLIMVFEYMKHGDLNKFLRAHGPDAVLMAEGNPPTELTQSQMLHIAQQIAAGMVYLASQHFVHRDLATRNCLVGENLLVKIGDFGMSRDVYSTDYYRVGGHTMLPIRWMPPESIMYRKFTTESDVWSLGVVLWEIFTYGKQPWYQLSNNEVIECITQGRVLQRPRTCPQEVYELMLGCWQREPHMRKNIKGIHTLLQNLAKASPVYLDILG
High affinity nerve growth factor receptor (Homo sapiens), sequence (P04629 33-796 limits assumed): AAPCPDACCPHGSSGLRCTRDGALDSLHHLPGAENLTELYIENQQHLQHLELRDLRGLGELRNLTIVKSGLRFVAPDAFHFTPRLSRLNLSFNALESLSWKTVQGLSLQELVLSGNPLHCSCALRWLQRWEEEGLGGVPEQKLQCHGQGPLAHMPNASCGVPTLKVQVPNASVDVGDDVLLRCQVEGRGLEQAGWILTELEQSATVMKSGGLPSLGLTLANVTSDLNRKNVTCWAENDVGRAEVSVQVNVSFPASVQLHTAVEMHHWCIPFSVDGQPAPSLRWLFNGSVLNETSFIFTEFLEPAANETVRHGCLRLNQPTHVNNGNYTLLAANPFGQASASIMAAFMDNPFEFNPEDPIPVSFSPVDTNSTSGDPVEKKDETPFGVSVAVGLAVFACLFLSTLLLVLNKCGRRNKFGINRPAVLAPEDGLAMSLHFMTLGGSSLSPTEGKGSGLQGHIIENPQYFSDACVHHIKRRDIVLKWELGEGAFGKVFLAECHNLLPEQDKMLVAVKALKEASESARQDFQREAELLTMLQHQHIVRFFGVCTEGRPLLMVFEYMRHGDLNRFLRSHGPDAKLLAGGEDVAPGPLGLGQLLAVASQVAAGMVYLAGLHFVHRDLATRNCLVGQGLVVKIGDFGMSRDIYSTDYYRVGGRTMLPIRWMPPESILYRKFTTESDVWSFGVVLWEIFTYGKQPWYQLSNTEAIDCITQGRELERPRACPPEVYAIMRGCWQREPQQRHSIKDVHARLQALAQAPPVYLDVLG

Compound	inhibition [1] [%]	inhibition [2] [%]	inhibition [3] [%]	inhibition [4] [%]	inhibition [5] [%]	inhibition [6] [%]	inhibition [7] [%]	inhibition [8] [%]	inhibition [9] [%]	inhibition [10] [%]	inhibition [11] [%]	inhibition [12] [%]	inhibition [13] [%]	inhibition [14] [%]	inhibition [15] [%]	inhibition [16] [%]	inhibition [17] [%]	inhibition [18] [%]	inhibition [19] [%]	inhibition [20] [%]
COC(=O)Nc1nc2cc(Oc3ccc(NC(=O)Nc4cccc(Br)c4)cc3)ccc2[nH]1	55.6	19.7	32.5	20.9	38.8	2.73	4.17	0.49	8.12	0.95	7.48	8.64	21	11.4	42.5	20.5	34.2	3.41	10.2	3.09
CCS(=O)(=O)c1ccc(OC)c(Nc2ncc(-c3cccc(OC)c3)o2)c1	30.9	7.72	43.5	11.7	49.3	14.5	53.4	-5.06	7.02	4.52	34.5	2.15	5.4	1.61	14.6	4.31	8.64	1.39	6.14	4.46
N#Cc1cccc(Nc2nccc(-c3cnn4ncccc34)n2)c1	65.7	24.3	75.3	28.2	87.5	5.32	24.4	-4.17	35	11.3	74.5	19.3	64	18.5	96.7	5.05	15.8	11	45.8	19.3
CN(C)C(=O)O[C@H]1CN[C@H](C#Cc2cc3ncnc(Nc4ccc(OCc5cccc(F)c5)c(Cl)c4)c3s2)C1	0.1	1.92	2.03	1.38	2.78	2.86	4.84	-7.95	6.07	1.25	9.61	3.92	7.39	2.15	8.8	4.18	8.61	0.82	2.78	3.45
Cc1ccc2c(-c3ccnc(Nc4cccc(C(F)(F)F)c4)n3)c(-c3ccccc3)nn2n1	7.09	4.09	5.15	2.41	5.05	6.16	17.2	-1.28	10.6	1.82	6.06	5.03	7.6	3.89	9.67	8.49	11.5	-0.05	9.38	7.07
